The values below come from PubChem BioAssay AID588354 (The Scripps Research Institute Molecular Screening Center, 2011).

A word on the inhibition: it is the change of the read-out against control, counted positive when it falls.

Screen size: about 360,000 compounds; about 430 (0.12%) were called active. The sample holds actives, similar compounds and a random draw of the others, so the mix is not that of the screen. Unmarked numbers belong to inactive results.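 Rule for the calls: active = inhibition above the campaign mean plus 3 SD, with each screening campaign given its own cutoff (cut at about 60% in these data); inactive = the rest.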

The target of the assay is Nuclear receptor coactivator 1 (Homo sapiens) (UniProt Q15788). Put plainly: NCOA1 GAL4-fusion reporter inhibition – cell-based, luminescence, primary screen (AID 588354).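 Note: 0% = DMSO treated cells and 100% = gossypol at 36 µM.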 The note with it: HEK293 GAL4-SRC1 luciferase reporter, at 3.6 µM, stronger effect = higher value. (In general: In a reporter assay the amount or activity of a reporter protein is the signal.)
Chain of Nuclear receptor coactivator 1 (Homo sapiens) (Q15788 whole entry, looked up, the tested form may be a part): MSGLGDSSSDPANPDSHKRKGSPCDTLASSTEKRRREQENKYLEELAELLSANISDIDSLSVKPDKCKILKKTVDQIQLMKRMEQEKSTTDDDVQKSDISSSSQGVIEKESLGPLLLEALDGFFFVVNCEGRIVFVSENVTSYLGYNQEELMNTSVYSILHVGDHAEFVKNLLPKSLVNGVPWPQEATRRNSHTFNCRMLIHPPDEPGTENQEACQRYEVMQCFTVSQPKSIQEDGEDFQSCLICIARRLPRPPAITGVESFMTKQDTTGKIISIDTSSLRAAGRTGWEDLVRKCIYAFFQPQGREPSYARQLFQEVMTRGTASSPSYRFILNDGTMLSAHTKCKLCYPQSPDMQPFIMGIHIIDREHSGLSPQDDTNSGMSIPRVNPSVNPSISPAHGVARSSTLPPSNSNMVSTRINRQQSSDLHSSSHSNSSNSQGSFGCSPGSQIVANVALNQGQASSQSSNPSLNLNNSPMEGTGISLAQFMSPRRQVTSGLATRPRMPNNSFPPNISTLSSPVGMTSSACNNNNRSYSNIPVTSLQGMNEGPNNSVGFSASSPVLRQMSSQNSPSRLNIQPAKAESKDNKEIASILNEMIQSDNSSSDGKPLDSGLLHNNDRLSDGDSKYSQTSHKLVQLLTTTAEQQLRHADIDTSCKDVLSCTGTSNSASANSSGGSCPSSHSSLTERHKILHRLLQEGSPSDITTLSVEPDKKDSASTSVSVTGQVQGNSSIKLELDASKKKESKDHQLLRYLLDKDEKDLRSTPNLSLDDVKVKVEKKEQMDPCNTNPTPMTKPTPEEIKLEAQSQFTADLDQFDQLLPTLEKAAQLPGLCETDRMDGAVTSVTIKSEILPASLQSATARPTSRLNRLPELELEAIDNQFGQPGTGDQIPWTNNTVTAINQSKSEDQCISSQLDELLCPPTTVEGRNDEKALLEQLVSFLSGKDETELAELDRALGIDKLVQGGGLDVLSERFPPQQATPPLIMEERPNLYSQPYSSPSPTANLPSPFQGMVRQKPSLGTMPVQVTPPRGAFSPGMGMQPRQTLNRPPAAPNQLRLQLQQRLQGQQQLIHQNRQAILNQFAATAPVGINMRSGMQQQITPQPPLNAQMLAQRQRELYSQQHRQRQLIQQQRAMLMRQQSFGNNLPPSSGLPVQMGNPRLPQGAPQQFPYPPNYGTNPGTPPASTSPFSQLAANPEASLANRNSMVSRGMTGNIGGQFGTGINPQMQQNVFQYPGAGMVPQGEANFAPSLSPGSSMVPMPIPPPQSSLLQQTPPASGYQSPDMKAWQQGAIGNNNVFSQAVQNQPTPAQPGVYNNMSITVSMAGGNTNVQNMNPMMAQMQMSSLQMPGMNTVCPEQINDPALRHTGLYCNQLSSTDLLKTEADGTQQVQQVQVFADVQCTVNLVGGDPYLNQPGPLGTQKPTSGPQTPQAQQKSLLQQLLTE
As for `N#CC1(NC(=O)COc2ccc3oc4ccccc4c3c2)CCCCC1`, the inhibition is 2.18%.
Regarding `COC(=O)c1ccc(N2CCOCC2)c(NC(=O)c2ccc(Br)o2)c1`, the inhibition was 3.93%.
`CC(=O)Nc1ccc(C(=O)Nc2cc(S(=O)(=O)N3CCOCC3)ccc2N2CCOCC2)cc1`: the inhibition was -2.37%.
For `Cc1ccsc1C(=O)OCC(=O)c1cc(C)n(CC2CCCO2)c1C` (configuration not stated), the inhibition is 82.3% (active).
Regarding `COCC1CCCN(Cc2nc(-c3ccc4c(c3)OCO4)no2)C1` (configuration not stated), the inhibition is -70.5%.
Consider `C[C@@H](C(=O)N1CCNCC1)n1cc(CCC(=O)O)nn1`, for which the inhibition is 3.05%.
Take `O=C(CC(O)(C(F)(F)F)C(F)(F)F)Nc1ccc(Cl)c(Cl)c1`: the inhibition was 71.9% (active).
Turning to `O=S(=O)(c1ccc(Cl)cc1)c1nc(-c2ccccc2F)oc1NCCN1CCOCC1`, the inhibition was -8.54%.
In the case of `CCc1ccnc(NS(=O)(=O)c2ccc3c(c2)OCCO3)c1`, the inhibition is -6.15%.
Take `CCOC(=O)c1ccccc1N1C(=O)C2Sc3[nH]c(=O)sc3C(/C=C/c3ccccc3)C2C1=O` (configuration not stated): the inhibition is -1.18%.
Regarding `CCSc1sc(CC)cc1C=O`, the inhibition is -14.9%.
As for `OCCCNc1nccc(-c2cc(Nc3cccc(Cl)c3)ncn2)n1`, the inhibition is 73.6% (active).
The same measure for `Cc1ccc(C)c(OCc2cc(C(=O)N3CCN(c4cnccn4)CC3)no2)c1`: -12.1%; for `COc1ccc(C(=O)Nc2ccccc2C(=O)N/N=C/c2ccc(O)c(OC)c2)cc1`: 64.2% (active); for `O=C(N/N=C/c1ccccc1O)/C(=C/c1ccccc1)CCO`: 30.9%.
As for `O=C(CCCN=C1NS(=O)(=O)c2ccccc21)OCC(=O)c1ccc(F)c(F)c1`, the figure is -0.01%; as for `Cn1cc(/C=C/C(=O)N2CCCC(C(=O)c3ccc(C(F)(F)F)cc3)C2)cn1` (configuration not stated), 8.39%; as for `CCN(CC)C(=O)CSC1c2ccccc2C(=O)N1c1ccccc1` (configuration not stated), -5.03%.
As for `COc1cc(OC)cc(-c2cc3ccc(F)cc3cn2)c1`, the inhibition was -60%.
Take `CCn1nc(C)c(CNC(=O)C2CCC(=O)N(Cc3cccc(F)c3)C2)c1C` (configuration not stated): the inhibition is -37.5%.
On to `O=C(NCc1ccccc1Cl)C1CCCN1S(=O)(=O)c1ccc(F)cc1` (configuration not stated), for which the inhibition was -10.6%.
As for `COc1ccc(CNC(=O)CN2C(=O)c3ccccc3S2(=O)=O)cc1`, the inhibition was 2.81%.
As for `CCCCCC(O)c1cccc(OCc2ccc3ccccc3n2)c1` (configuration not stated), the inhibition is -17.6%.
The same measure for `C[C@@H](NC(=O)c1nc[nH]c1C(=O)N1CCN(C(=O)OC(C)(C)C)CC1)c1ccccc1`: -15.6%; for `O=C(NNS(=O)(=O)Cc1ccccc1)c1ccc([N+](=O)[O-])cc1`: -4.79%; for `C=CCOc1cccc(C2NC(=O)c3ccccc3O2)c1` (configuration not stated): 3.13%.
With `CN(C)c1ccc(CSc2ccccc2)cc1`, the inhibition is -41.4%.
In the case of `CC1CCCN(CCOCCOc2ccccc2-c2ccccc2)C1` (configuration not stated), the inhibition was 9.99%.
`CCOC(=O)NC(=O)CSc1nnc(SCCC(=O)O)s1`: the inhibition is -8.78%.
For the molecule `COc1ccc2c(c1)c(=Cc1ccc(N(C)C)cc1)c1cc(-c3ccccc3)[n+](C)n12`, the inhibition is 64.1% (active).
For the molecule `CSCCC(NC(=O)c1ccc(Cl)cc1Cl)C(=O)NNC(=O)c1csc(N2CCOCC2)n1` (configuration not stated), the inhibition is -17%.
Consider `O=C(COC(=O)c1ccco1)Nc1ccc(Cl)cn1`, for which the inhibition is -10.8%.
Regarding `CC(=O)NC1(c2ccc(F)cc2)CCN(C(=O)c2c(F)cccc2F)CC1`, the inhibition is -14.7%.
Turning to `CCOP1(=O)C=C(C(C)(C)C)OC1c1ccc(F)cc1` (configuration not stated), the inhibition was -6.16%.
Regarding `CSc1ncccc1C(=O)Nc1cccc(S(=O)(=O)N2CCOCC2)c1`, the inhibition is -16.1%.
On to `C[C@@H]1C[C@@H]2O[C@H]2/C=C\C=C\C(=O)Cc2c(Cl)c(O)cc(O)c2C(=O)O1`, for which the inhibition is 53.8%.
As to `CCCCN(C(=O)CCNC(=O)NC12CC3CC(CC(C3)C1)C2)c1c(N)n(CCCC)c(=O)[nH]c1=O`, the inhibition was 4.35%.
For `CCN(Cc1ccccc1)C(=O)CSc1nc(C)cc2c1C(=O)OC2`, the inhibition is -20%.
For `CC(C)C[C@H](NC(=O)C1CCC(CNC(=O)[C@@H]2CCCN2C(=O)OC(C)(C)C)CC1)C(=O)O` (some centres not stated), the inhibition is 16%.
As for `O=C(NCc1ccccc1)C(c1ccco1)N(C(=O)c1csnn1)c1ccccc1F` (configuration not stated), the figure is -7.13%.
Take `CCc1ccc(C(=O)N2CCN(S(=O)(=O)c3sc(C(=O)O)c(C)c3C(=O)O)CC2)cc1`: the inhibition is -9.2%.
As for `CC1=CC(C)(C)Nc2ccc(OC(=O)CN3C(=O)C4CCCCC4C3=O)cc21` (configuration not stated), the figure is -14.7%; as for `O=C(NC(Nc1nc2ccc([N+](=O)[O-])cc2s1)(C(F)(F)F)C(F)(F)F)c1ccccc1`, 68.3% (active); as for `CCOc1ccccc1-n1c(SCC(=O)NCc2ccco2)nnc1-c1ccncc1`, 5.79%.
Take `CCOc1cc(/C=N/NC(=O)c2c(C)nc3ccc(Cl)cn23)ccc1O`: the inhibition was 0.11%.
As to `Cc1ccc(NC(=O)CN2CCC3(O)CCCCC3C2c2ccc3c(c2)OCO3)c(C)c1` (configuration not stated), the inhibition was 5.71%.
Regarding `Cc1cc(C)nc(-n2ncc3c2CC(c2ccc(C(C)C)cc2)CC3=O)n1` (configuration not stated), the inhibition is -16.7%.
Consider `COCCOC1CCN(C(=O)c2ccc(OC)c(OC3CCN(C(C)C)CC3)c2)CC1`, for which the inhibition was -0.27%.
Turning to `CCN(CC)C(=O)C1=C(C)N(Cc2ccccc2)C(=O)C(CC(=O)NC(c2ccccc2)c2ccccc2)C1` (configuration not stated), the inhibition is -24.8%.
With `CC1(C)CC(N2CCN(C(c3ccccc3)c3ccccc3)CC2)=CC(=[N+]2CCCCC2)C1`, the inhibition is 77% (active).
For the molecule `CC(C)Oc1ccc(/C=N/NC(=O)c2nnn(-c3nonc3N)c2CN(C)C2CCCCC2)cc1`, the inhibition was 7.06%.
The same measure for `CCOc1cc(CNCc2ccccn2)ccc1OCC(=O)NC(C)(C)C`: 10.8%; for `CCOc1ccc(-n2cnnn2)cc1S(=O)(=O)N1CCC(C)CC1C` (configuration not stated): 4.05%.
For the molecule `COc1ccc(S(=O)(=O)N2CCN(C(=O)N(C)C)C2C)cc1` (configuration not stated), the inhibition is -47.2%.
`CCc1ccc(CN(C)C(=O)C2CCC(=O)N(Cc3cccc(OC)c3)C2)nc1` (configuration not stated): the inhibition was 5.84%.
As for `O=C(Nc1cccc2c1CCCC2)C1CCN(C(=O)NC2CCCCC2)CC1`, the inhibition was 3.24%.
Take `Cn1c(-c2ccc(C(F)(F)F)cc2)cc2onc(-c3ccccc3)c2c1=O`: the inhibition is -53.3%.
